# Measured values from PubChem BioAssay (EPA / NIEHS).
# Activity calls are given as the source filed them. Rule for the calls: active = hit-call score of the fitted dose curve at least 0.9, where 1 is the maximum; inactive = score below 0.9.
# Read-out: Tumor necrosis factor receptor superfamily member 6 (Homo sapiens) (UniProt P25445)
# Experiment: LTEA_HepaRG_FAS: Life Technologies and Expression Analysis (LTEA) Assay for Fas cell surface death receptor (FAS) using HepaRG (AID 2283447)
# Settings: mRNA level, 48 h; actives raise or lower the signal
# Protocol: LTEA_HepaRG is a cell based, multiplexed-readout assay that uses HepaRG, a human liver cell line, with measurements taken at 48 hours after chemical dosing on a 96-well plate.LTEA_HepaRG_FAS is one of 102 assay component(s) measured in the LTEA HepaRG cell culture assay. It is a marker of Cell proliferation, survival, death.Data from the assay component LTEA_HepaRG_FAS was analyzed into 1 endpoint. This assay endpoint, LTEA_HepaRG_FAS, was analyzed with bidirectional fitting relative to DMSO as the negative control and baseline of activity. Using a type of inducible reporter, measures of mRNA induction for gain or loss-of-signal activity can be used to understand regulation of transcription factor activity. To generalize the intended target to other relatable targets, this assay endpoint is annotated to the cytokine receptor intended target family, where the subfamily is TNF receptor.
# A total of 1060 chemcials from the ToxCast library were tested in eight-point concentration-response experiments. Cell culture and cytotoxicity assays were conducted at Thermo Fisher Scientific's Custom Services facility (Madison, WI). A single lot of human HepaRG cells (Thermo Fisher Scientific, Frederick, MD) was used for the cell culture experiments. 96-well format collagen type I coated plates of human HepaRG cells were prepared using established methods. Briefly, cryopreserved HepaRG cells were thawed, plated at a density of approximately 100,000 cells/well in HepaRG Thaw, Plate, and General Purpose media (HPRG770, Thermo Fisher Scientific), and incubated for 48 hours. 0.5% DMSO was selected as vehicle control to balance the requisite need of DMSO in HepaRG cultures to maintain differentiation (for example, baseline metabolism, proportions of hepatocytes vs. cholangiocytes), while enabling further hepatic receptor pathway activation (for example, PXR and CAR) in response to chemical exposure. 48 hours after plating, the culture medium was replaced with HepaRG Serum-Free Incudtion Media. Cells were exposed to each test chemical in duplicate and maintained in CO2 incubators for another 48 hours. Chemical plates were thawed to room temperature and 200x concentrations of treatment groups were prepared. 8-point conentration-reponse curves were made with the highest exposure at 100 uM, followed by half-log dilutions, all in 0.5% DMSO. Each test plate contained variouse controls, induction positive controls (1mM phenobarbital), cytotoxicity positive controls ([…] aflatoxin B1), vehicle controls (0.5% DMSO), and total lysis controls (0.5% DMSO). Cell morphology images were taken using an Essen IncuCyte FLR automated microscope, with six 96-well plates imaged in about 24 minutes. Images were captured and exported and JPEG files. Spent culture media was transfered to black-well plates for the LDH assay, and remaining media was sorted at -80 C for later use. Cells were treated with RLT buffer and frozen until shipped for gene expression analysis. Total RNA was isolated from the cell suspension in 75 uL of Buffer RLT (Qiagen, Germantown, MD 20874) by Quintiles/Expression Analysis (Durham, NC) using a custom isolation procedure. Total RNA from each plate well was transferred to a preamplification plate. Fluidigm's 96.96 Dynamic ArrayTM (Fluidigm, Amsterdam, the Netherlands) technology was used for gene expression analyses by quantitative reverse transcription polymerase chain reaction (qRT-PCR, performed by Quintiles/Expression Analysis, Durham, NC)89. Standard TaqManTM Assays (Applied Biosystems/ThermoFisher Scientific, Foster City, CA) were used to assess the expression of 93 genes selected based on their selectivity and sensitivity to important hepatic receptors known to be modulated by environmental chemicals; importance in human hepatocyte functionality; and hepatotoxicity. […]
SMILES,outcome,AC50
CC(O)CO (stereo not given),inactive,
CC(C)(C)CC(C)(C)c1ccc(O)c(-n2nc3ccccc3n2)c1,inactive,
O=C(O)Cc1cc(I)c(Oc2cc(I)c(O)c(I)c2)c(I)c1,inactive,
O=C(O)c1ccccc1C(c1ccc(O)cc1)c1ccc(O)cc1,inactive,
O=[N+]([O-])c1ccc(O)cc1,inactive,
Nc1cccc2c(N)cccc12,inactive,
COCC(C)OCC(C)O (stereo not given),inactive,
CCc1nn(C2CCCCC2)c2cc(C3(C#N)CCC(C(=O)O)CC3)ccc12 (stereo not given),,31.1 µM (active)
CCN(CC)CCNc1ccc(CNC=O)c2sc3ccc(OC)cc3c(=O)c12,inactive,
CC[C@H](c1ccc(O)cc1)[C@@H](CC)c1ccc(O)cc1,,89.3 µM (active)
N#C[C@@H]1CC(F)(F)CN1C(=O)CNC1CC2CCC(C1)N2c1ncccn1 (stereo not given in full),inactive,
CC(C)(C)c1cccc(C(C)(C)C)c1O,inactive,
CC(C)CCCCCCOC(=O)CCCCC(=O)OCCCCCCC(C)C,inactive,
COC(=O)CCCCC(=O)OC,inactive,
CCCOc1sc(C(=O)N2CCC(c3cc(CN)ccc3F)CC2)c(C)c1Br,inactive,
Cc1cc(C)c(O)c(C)c1,inactive,
Cc1cc(CCN2CCN(c3nsc4ccccc34)CC2)cc2c1NC(=O)CC2(C)C,inactive,
Oc1cccc(O)c1,inactive,
C#C[C@]1(O)CC[C@H]2[C@@H]3CCC4=CC(=O)CC[C@@H]4[C@H]3CC[C@@]21C,inactive,
CC(C)(C)c1ccc(O)c(C(C)(C)C)c1,inactive,

SMILES,outcome,AC50
c1ccc2c(c1)ccc1ccccc12,inactive,
CN1CCC[C@H]1c1cccnc1,inactive,
NC(=O)N(O)[C@@H]1C=C[C@H](Oc2cccc(Oc3ccc(F)cc3)c2)C1,,67.2 µM (active)
OCCC(F)(F)C(F)(F)C(F)(F)C(F)(F)C(F)(F)C(F)(F)C(F)(F)C(F)(F)F,inactive,
CN(C)C=O,inactive,
OCCC(F)(F)C(F)(F)C(F)(F)C(F)(F)C(F)(F)C(F)(F)F,inactive,
CCC(=C(c1ccc(O)cc1)c1ccc(OCCN(C)C)cc1)c1ccccc1,inactive,
CCOC(=O)CC(O)(CC(=O)OCC)C(=O)OCC,inactive,
ClC1=C(Cl)C(Cl)(Cl)C(Cl)=C1Cl,inactive,
CC1=C(/C=C/C(C)=C/C=C/C(C)=C/C(=O)O)C(C)(C)CCC1,inactive,
c1ccc2cc3c(ccc4ccccc43)cc2c1,inactive,
CC[C@H](C)[C@@H](C(=O)O)n1sc2ccccc2c1=O,inactive,
CN1CCN(c2ccccc2/C=C2\SCCN(c3ccc(Cl)c(Cl)c3)C2=O)CC1,inactive,
C[C@@H]1C[C@H]2[C@@H]3CCC4=CC(=O)C=C[C@]4(C)[C@@]3(F)[C@@H](O)C[C@]2(C)[C@@]1(O)C(=O)COP(=O)(O)O,inactive,
OC1CCCCC1,inactive,
Oc1cc2ccccc2c2ccccc12,inactive,
CC(=O)NC1(c2cccc(F)c2)CCN(CC[C@@]2(c3ccc(Cl)c(Cl)c3)CN(c3ccccc3)C(=O)CO2)CC1,,71.9 µM (active)
O=C(OCCOCCOC(=O)c1ccccc1)c1ccccc1,inactive,
COCC(C)O (stereo not given),inactive,
c1ccc2c(c1)Cc1ccccc1-2,inactive,
